Laboratory results as given in PubChem BioAssay.
Some of the results follow. Calls of active or inactive are those of the source. Unless noted, no stated cut-off is given here; in the data, active means inhibition above about 30%; inactive means the rest.

Legend:
[1] = molecular target: Nuclear receptor coactivator 3 (Homo sapiens) (UniProt Q9Y6Q9); experiment: NCOA3 GAL4-fusion reporter inhibition – cell-based, luminescence, quadruplicate, confirmation (AID 588792;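 active means mean inhibition over 43.08%, the solvent-only control mean plus 3 SD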;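 further: 0% = DMSO treated cells and 100% = gossypol at 36 µM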); details: HEK293 GAL4-SRC3 luciferase reporter, at 3.6 µM, hits give high values
[2] = system: transactivating tegument protein VP16 (Human herpesvirus 1), Gal4-VP16 luciferase reporter; experiment: repression of VP16-driven luciferase reporter – cell-based, luminescence, high throughput, counter-screen for SRC3 inhibitor project (AID 588794); details: mammalian cells, at 3.6 µM, hits give high values
[3] = molecular target: Nuclear receptor coactivator 1 (Homo sapiens) (UniProt Q15788); experiment: NCOA1 GAL4-fusion reporter inhibition – cell-based, luminescence, quadruplicate, confirmation (AID 588820;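 active means mean inhibition above 46.68%, the untreated control wells mean plus 3 SD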;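 further: 0% = DMSO wells and 100% = gossypol 36 µM treated wells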); details: HEK293 GAL4-SRC1 luciferase reporter, at 3.6 µM, hits give high values
[4] = repression of VP16-driven luciferase reporter – cell-based, luminescence, high throughput, counter-screen for SRC1 inhibitor project (AID 588824; in the data active means inhibition above about 25%); details: cell-based VP16 transactivation luciferase luminescence; at 3.6 µM; hits give high values
[5] = StAR promoter reporter inhibitors, counter-screen for LRH-1 inverse agonist project, cell-based, luminescence, high throughput (AID 651611; in the data active means inhibition above about 28%); details: StAR promoter luciferase reporter counterscreen, at 3.6 µM, hits give high values
[6] = molecular target: Nuclear receptor subfamily 5 group A member 2 (Homo sapiens) (UniProt O00482); experiment: NR5A2 activity suppression in reporter cells – cell-based, luminescence, confirmation (AID 651613; in the data active means inhibition above about 42%;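 further: HEK293T cells co-transfected with LRH-1 and StAR promoter luciferase reporter; 0% = vehicle wells and 100% = parental cells lacking receptor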); details: cell-based LRH-1 luciferase reporter, inverse agonism; at 3.6 µM; hits give high values
[7] = molecular target: Steroidogenic factor 1 (Homo sapiens) (UniProt Q13285); experiment: inverse agonism at SF1 nuclear receptor – cell-based, luminescence, high throughput, counter-screen for LRH-1 inverse agonist project (AID 651614; in the data active means inhibition above about 44%;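 further: cells cotransfected with StAR promoter reporter and SF1 expression vector; 0% = vehicle on cells with receptor and 100% = vehicle on cells lacking receptor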); details: cell-based SF1 luciferase reporter, at 3.6 µM, hits give high values
[8] = compounds suppressing VP16-driven luciferase signal – cell-based, luminescence, high throughput, counter-screen for LRH-1 inverse agonist project (AID 651615; in the data active means inhibition above about 33%); details: Gal4-VP16 luciferase reporter cells, at 3.6 µM, hits give high values
[9] = system: transactivating tegument protein VP16 (Human herpesvirus 1); experiment: compounds suppressing VP16-driven luciferase signal – cell-based, luminescence, single concentration, counter-screen for SRC2 inhibitor project (AID 652007; in the data active means inhibition above about 36%); details: cell-based VP16 transactivation luciferase reporter, at 8.9 µM, hits give high values
[10] = molecular target: Nuclear receptor coactivator 2 (Homo sapiens) (UniProt Q15596); experiment: inhibition of GAL4-SRC2 driven luciferase expression – cell-based, luminescence, HEK293, triplicate, confirmation (AID 652008;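 active means mean inhibition above 46.5%, the solvent-only control mean plus 3 SD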;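 further: 0% = DMSO-treated cells and 100% = Gossypol at 36 µM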); details: HEK293 GAL4-SRC2 luciferase reporter, at 8.9 µM, hits give high values
[11] = VP16-driven transactivation reporter suppression – cell-based, luminescence, HEK293, counter-screen for COUP-TFII antagonist project (AID 687007; in the data active means inhibition above about 13%); details: HEK293 Gal4-VP16 luciferase reporter, at 8.5 µM, hits give high values
[12] = molecular target: COUP transcription factor 2 (Homo sapiens) (UniProt P24468); experiment: retest of COUP-TFII reporter suppressors – cell-based, luciferase reporter, HEK293, triplicate, confirmation (AID 687008;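 active means mean inhibition over three repeats above a set limit taken from the earlier primary screen, cut at about 38% in these data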;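 further: 100% = cells given the luciferase reporter alone without the COUP-TF2 vector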); details: HEK293 NGFI-A luciferase reporter, luminescence; at 8.5 µM; hits give high values

Measured: inhibition

Chain of Nuclear receptor coactivator 3 (Homo sapiens) (Q9Y6Q9 whole entry, looked up, the tested form may be a part): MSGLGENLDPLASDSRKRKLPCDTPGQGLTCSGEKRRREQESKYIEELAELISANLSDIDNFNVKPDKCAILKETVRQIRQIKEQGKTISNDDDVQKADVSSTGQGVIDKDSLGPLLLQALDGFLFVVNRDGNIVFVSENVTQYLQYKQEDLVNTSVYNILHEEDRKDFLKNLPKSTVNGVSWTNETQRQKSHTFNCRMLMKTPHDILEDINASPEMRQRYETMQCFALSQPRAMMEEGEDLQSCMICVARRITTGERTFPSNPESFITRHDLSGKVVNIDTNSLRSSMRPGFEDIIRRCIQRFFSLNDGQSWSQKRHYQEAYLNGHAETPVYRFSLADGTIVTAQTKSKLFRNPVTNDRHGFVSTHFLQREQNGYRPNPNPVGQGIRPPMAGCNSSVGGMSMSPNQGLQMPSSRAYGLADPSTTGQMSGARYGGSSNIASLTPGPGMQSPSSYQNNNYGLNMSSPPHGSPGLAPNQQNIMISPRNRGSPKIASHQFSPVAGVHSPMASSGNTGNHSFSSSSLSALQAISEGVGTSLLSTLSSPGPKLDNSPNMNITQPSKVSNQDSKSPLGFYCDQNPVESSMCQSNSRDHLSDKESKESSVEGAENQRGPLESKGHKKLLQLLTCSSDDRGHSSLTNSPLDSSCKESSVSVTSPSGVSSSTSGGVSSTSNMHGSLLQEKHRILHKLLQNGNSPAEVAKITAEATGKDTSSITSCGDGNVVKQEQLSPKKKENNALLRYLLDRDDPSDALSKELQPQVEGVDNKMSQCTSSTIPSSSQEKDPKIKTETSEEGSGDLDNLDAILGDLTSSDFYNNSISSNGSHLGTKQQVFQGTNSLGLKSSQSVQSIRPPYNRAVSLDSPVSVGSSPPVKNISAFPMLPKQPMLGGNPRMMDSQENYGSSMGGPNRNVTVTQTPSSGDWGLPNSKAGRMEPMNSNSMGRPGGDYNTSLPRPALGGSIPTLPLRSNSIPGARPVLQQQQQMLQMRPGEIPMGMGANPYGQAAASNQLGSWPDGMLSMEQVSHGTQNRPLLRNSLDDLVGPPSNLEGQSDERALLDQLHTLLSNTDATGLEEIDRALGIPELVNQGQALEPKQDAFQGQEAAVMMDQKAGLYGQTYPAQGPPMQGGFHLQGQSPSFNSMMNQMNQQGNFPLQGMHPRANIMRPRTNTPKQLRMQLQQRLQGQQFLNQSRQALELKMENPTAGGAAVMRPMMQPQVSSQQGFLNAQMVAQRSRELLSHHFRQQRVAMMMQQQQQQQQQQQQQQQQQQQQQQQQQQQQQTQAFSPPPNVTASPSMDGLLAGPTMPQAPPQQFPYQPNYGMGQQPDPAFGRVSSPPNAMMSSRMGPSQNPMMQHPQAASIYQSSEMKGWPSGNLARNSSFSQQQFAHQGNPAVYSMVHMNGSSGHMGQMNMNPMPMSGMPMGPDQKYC
Chain of Nuclear receptor coactivator 2 (Homo sapiens) (Q15596 whole entry, looked up, the tested form may be a part): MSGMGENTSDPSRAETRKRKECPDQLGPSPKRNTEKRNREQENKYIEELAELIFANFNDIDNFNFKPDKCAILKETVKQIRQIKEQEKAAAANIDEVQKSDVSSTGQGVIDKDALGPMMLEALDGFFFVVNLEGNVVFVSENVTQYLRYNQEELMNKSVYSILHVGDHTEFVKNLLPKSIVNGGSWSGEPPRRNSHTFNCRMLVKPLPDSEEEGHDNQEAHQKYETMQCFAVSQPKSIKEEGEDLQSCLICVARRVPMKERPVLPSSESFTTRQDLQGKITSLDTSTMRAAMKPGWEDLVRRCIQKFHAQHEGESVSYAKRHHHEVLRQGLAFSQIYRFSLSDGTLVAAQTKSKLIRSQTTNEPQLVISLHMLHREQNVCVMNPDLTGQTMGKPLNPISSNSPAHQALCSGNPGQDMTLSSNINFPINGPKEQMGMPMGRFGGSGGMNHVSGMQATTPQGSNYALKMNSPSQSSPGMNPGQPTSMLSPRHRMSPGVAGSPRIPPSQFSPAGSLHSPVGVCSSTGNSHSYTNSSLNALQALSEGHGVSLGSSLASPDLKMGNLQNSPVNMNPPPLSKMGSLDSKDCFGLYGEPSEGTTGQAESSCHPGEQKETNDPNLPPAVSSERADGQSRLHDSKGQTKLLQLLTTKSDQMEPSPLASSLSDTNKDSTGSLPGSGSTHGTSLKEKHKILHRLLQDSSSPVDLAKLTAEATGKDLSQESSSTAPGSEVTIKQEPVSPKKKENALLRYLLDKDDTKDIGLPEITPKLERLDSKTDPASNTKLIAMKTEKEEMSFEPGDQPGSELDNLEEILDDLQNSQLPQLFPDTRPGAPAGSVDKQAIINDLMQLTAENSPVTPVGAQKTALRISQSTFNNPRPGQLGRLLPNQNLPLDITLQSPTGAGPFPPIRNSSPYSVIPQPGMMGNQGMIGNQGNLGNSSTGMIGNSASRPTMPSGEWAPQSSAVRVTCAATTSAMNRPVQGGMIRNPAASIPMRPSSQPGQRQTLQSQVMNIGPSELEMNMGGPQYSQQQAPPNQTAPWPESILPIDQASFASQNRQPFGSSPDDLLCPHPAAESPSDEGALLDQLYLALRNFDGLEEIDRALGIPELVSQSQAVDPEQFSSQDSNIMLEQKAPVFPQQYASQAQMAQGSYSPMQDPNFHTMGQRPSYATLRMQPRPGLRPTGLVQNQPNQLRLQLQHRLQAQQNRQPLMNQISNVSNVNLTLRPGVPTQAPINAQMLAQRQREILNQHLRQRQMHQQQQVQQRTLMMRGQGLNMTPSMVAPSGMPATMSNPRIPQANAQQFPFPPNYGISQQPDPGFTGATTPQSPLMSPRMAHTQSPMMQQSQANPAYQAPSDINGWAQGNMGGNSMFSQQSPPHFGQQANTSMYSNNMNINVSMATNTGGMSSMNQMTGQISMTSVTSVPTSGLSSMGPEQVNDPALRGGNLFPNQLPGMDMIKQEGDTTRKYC
Chain of Nuclear receptor subfamily 5 group A member 2 (Homo sapiens) (O00482 whole entry, looked up): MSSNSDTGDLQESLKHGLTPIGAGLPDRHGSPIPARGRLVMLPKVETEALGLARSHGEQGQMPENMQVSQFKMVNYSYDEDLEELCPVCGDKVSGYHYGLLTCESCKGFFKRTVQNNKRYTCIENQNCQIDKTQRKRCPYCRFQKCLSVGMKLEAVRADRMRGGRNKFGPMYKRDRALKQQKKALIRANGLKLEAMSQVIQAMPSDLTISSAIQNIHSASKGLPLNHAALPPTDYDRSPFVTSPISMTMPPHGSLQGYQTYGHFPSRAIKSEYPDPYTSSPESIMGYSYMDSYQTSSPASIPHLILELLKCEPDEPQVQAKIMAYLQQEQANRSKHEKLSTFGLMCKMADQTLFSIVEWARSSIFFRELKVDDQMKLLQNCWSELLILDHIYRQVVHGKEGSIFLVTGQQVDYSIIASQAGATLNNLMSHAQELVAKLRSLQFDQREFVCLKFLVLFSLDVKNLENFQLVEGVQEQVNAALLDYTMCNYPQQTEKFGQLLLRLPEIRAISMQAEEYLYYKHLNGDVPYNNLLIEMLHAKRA
Chain of Nuclear receptor coactivator 1 (Homo sapiens) (Q15788 whole entry, looked up, the tested form may be a part): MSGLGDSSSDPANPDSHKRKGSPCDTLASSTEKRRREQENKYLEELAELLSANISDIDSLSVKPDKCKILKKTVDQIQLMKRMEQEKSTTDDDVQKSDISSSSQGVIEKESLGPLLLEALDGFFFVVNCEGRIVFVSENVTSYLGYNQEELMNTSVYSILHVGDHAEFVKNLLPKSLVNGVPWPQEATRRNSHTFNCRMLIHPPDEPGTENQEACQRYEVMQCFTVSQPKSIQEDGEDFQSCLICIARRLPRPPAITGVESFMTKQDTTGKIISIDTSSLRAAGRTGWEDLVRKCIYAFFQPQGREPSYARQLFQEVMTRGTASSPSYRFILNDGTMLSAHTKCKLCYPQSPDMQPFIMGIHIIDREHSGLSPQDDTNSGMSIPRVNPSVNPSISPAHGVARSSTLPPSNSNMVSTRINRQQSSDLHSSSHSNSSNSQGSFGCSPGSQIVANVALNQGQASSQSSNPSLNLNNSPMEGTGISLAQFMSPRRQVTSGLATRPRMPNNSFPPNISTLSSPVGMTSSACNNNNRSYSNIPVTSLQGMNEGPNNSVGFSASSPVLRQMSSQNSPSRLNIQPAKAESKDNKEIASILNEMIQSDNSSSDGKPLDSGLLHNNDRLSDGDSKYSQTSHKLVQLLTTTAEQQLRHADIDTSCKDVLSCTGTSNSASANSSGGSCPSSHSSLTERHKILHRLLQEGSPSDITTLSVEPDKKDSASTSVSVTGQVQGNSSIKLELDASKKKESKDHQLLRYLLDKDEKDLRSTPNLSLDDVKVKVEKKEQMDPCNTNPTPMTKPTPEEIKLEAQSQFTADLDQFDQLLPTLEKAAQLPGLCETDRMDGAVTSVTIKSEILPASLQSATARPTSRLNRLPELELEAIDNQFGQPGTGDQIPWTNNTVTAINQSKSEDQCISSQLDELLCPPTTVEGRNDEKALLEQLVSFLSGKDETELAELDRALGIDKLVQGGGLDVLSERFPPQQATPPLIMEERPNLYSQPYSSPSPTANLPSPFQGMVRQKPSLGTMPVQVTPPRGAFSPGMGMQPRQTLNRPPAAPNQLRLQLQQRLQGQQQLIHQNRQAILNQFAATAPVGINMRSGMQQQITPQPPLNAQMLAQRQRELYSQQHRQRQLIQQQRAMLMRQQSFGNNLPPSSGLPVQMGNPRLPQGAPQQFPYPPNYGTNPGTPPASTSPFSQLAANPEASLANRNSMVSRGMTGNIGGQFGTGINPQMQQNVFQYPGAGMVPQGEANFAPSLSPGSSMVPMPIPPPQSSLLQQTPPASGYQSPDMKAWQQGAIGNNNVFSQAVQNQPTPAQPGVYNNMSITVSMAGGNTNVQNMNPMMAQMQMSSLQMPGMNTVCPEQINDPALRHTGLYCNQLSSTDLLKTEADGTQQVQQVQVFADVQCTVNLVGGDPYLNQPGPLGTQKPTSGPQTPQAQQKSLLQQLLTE

CC12CCC3C(CCC4(O)CC(O)CCC34C=NO)C1(O)CCC2C1=COC(=O)C1 (stereo not given)
inactive: [10] 29.4%
active: [1] 94.5% | [2] 84.4% | [3] 61.1% | [4] 82.2% | [5] 96.3% | [6] 110% | [7] 98.2% | [8] 89.2% | [9] 54.3%

COC1C(O)C(C)OC(OC2CCC3(C=O)C(CCC4C3CCC3(C)C(C5=CC(=O)OC5)CCC43O)C2)C1O (stereo not given)
active: [1] 96.8% | [2] 89.2% | [3] 81.5% | [4] 88.7% | [5] 93.6% | [6] 110% | [7] 97.2% | [8] 93% | [11] 51% | [12] 76.3%

C=C1C(=O)OC2CC(C)C3C=CC(=O)C3(C)C(O)C12 (stereo not given)
inactive: [1] 38%
active: [2] 90.7% | [4] 90.6% | [5] 62.5% | [6] 88.6% | [7] 90.1% | [8] 91.2%

COc1ccc2c(c1)[nH]c1c(C)nccc12
inactive: [9] 9.1% | [10] 42.9%
active: [1] 79% | [2] 48.6% | [3] 63.4% | [4] 51.4%

C[C@]12CC[C@H](O)C[C@H]1CC[C@@H]1[C@@H]2CC[C@]2(C)[C@@H](C3=CC(=O)OC3)CC[C@]12O
active: [1] 95.3% | [2] 82.7% | [3] 58.7% | [4] 80.1% | [5] 95.7% | [6] 110% | [7] 97.4% | [8] 87% | [9] 56%
inactive: [10] 30.2%

C[C@]12CC[C@H]3[C@@H](CC[C@]4(O)C[C@@H](O)CC[C@]34C=O)[C@@]1(O)CC[C@@H]2C1=CC(=O)OC1
active: [1] 92.8% | [2] 81.1% | [3] 46.8% | [4] 79.7% | [6] 110% | [7] 98.7%

N#CC1c2ccccc2-n2nncc2CN1Cc1cc(Cl)cc(Cl)c1 (stereo not given)
active: [1] 92.8% | [2] 84.7% | [3] 79.7% | [4] 90.4% | [5] 90.5% | [6] 106% | [7] 94.1% | [8] 94.3% | [9] 82.2% | [10] 84.5%

O=C(c1ccccc1)C(CN1CCCC1)c1ccccc1 (stereo not given)
active: [2] 33.5% | [4] 39.2% | [10] 68.3%
inactive: [1] 19.4% | [3] 10.9% | [9] 27%

CC(=O)OC1CC2OC3C=C(C)CCC3(C)C1(C)C21CO1 (stereo not given)
active: [1] 98.2% | [2] 95.5% | [3] 94.2% | [4] 95.1% | [5] 95.2% | [6] 111% | [7] 98% | [8] 96.8% | [9] 82.5% | [10] 76.1%

CC12CCC3C(CCC4(O)CC(O)CCC34C=O)C1(O)CCC2C1=CC(=O)OC1 (stereo not given)
active: [1] 90% | [2] 67.4% | [4] 67.5% | [6] 109% | [7] 96.2%
inactive: [3] 14.4%

CC(C)(O)/C=C/C(=O)C(C)(O)C1C(O)CC2(C)C3CC=C4C(C=C(O)C(=O)C4(C)C)C3(C)C(=O)CC12C (stereo not given)
active: [1] 70.1% | [2] 74% | [5] 66% | [6] 79.3% | [7] 78.9% | [8] 86.1% | [9] 62.2% | [10] 96.5%

C[C@H]1CCC/C=C/[C@@H]2C[C@H](O)C[C@H]2[C@@H](O)/C=C/C(=O)O1
active: [1] 64.3% | [2] 77.3% | [5] 81.5% | [6] 85.4% | [7] 80% | [8] 74.8%

O=c1[nH]c2ccccc2n1C1CCN(C(c2cccs2)c2nnnn2-c2ccc3c(c2)OCCO3)CC1 (stereo not given)
active: [4] 25.5%
inactive: [3] -26.2%

CCCCn1nnnc1C(CCc1ccccc1)N1CCC(n2c(=O)[nH]c3ccccc32)CC1 (stereo not given)
inactive: [3] -23.9% | [4] 7.75%

COc1ccc(-n2nnnc2C(c2cccs2)N2CCC(n3c(=O)[nH]c4ccccc43)CC2)cc1 (stereo not given)
inactive: [3] -25.6% | [4] -13.5%

COC(=O)c1ccc(NC(=O)CSc2nc3ccc(N4C(=O)C5C6C=CC(C6)C5C4=O)cc3s2)cc1 (stereo not given)
inactive: [1] -22.8% | [2] -0.23% | [9] 24.8% | [10] -3.51%
